The source of these data is PubChem BioAssay AID1347131 (National Center for Advancing Translational Sciences (NCATS), 2019).

The campaign covered roughly 410,000 compounds. About 2,000 (0.49%) were called active. Where a call stands in place of a potency, no number is given. Inconclusive results (about 8%) are left out. The sample holds actives, similar compounds and a random draw of the others, so the mix is not that of the screen. The call rests on the fitted dose curve; tested in HEK293 reporter line.
Potency means the concentration at half of the fitted maximal effect.

The nature of this assay: qHTS Assay for Foot and Mouth Disease Virus Antivirals: Primary Screen against the MLPCN compound library. Further: nearly all actives have a fitted effect of over 55% in size. The note with it: FMDV antiviral cell-based qHTS; series mostly up to 57.9 µM. Background: qHTS replaces the single test concentration by a dilution series.
On to `C=CCN1CC[C@]23c4c5ccc(O)c4O[C@H]2/C(=N/NC(=O)c2ccccc2)CC[C@@]3(O)[C@H]1C5`, for which the Potency entry is “inactive”.
In the case of `COc1ccc(CCCc2nnc(SCC(=O)Nc3cccc(C)c3)o2)cc1` it was “inactive”; in that of `O=S(=O)(N/N=C\c1cccc(F)c1)c1ccccc1`, “inactive”.
Regarding `Cc1cc(C)n2c(Nc3c(C)cccc3C)c(-c3ccccn3)nc2n1`, the Potency result is “inactive”.
Take `COc1ccc(N(C)S(=O)(=O)c2cccc(C(=O)Nc3nc(C)c(C(C)=O)s3)c2)cc1`: the Potency result was “inactive”.
Turning to `CCN(CC)S(=O)(=O)c1ccc(C)c(NC(=O)CSc2nc3ccc(C)cc3[nH]2)c1`, the Potency entry was “inactive”.
The entry for `CCCCC(CC)CNC(=O)c1ccc2c(=O)n(CCOC)c(=O)[nH]c2c1` (stereo not given) is “inactive”; for `CCN1CCN(C(=O)c2ccc(NS(=O)(=O)c3ccccc3)cc2)CC1` it is “inactive”.
The entry for `Cc1ccc(S(=O)(=O)N(C)C)cc1NC(=O)CSc1nc2ccccc2[nH]1` is “inactive”; for `O=S(=O)(c1cccs1)N1CCN(CCc2ccccc2)CC1` it is “inactive”.
In the case of `C=CCN(c1ccc(C(=O)Nc2cccc(C)c2)cc1)S(C)(=O)=O` it was “inactive”; in that of `Cc1cccc(C)c1NC(=O)c1cc(-c2ccccn2)nc2ccccc12`, “inactive”.
On to `Cc1c(NC(=O)c2ccc(-c3ccccc3)cc2)cccc1C(=O)O`, for which the Potency is 5.01 µM (active).
In the case of `Cc1cccc(C(=O)O/N=C(\N)Cc2cccc3ccccc23)c1` it was “inactive”; in that of `CCOC(=O)c1ccc(N2C=C(C(=O)OC)C(c3ccc(OC)c(O)c3)C(C(=O)OC)=C2)cc1`, “inactive”; in that of `O=C(Nc1sc2c(c1C(=O)Nc1ccc(Cl)cc1)CCCC2)c1cccs1`, “inactive”.
The entry for `Cc1ccc(OCCSc2nc3ccc(NC(=O)c4ccc(F)cc4)cc3s2)cc1` is “inactive”; for `COc1ccc(C(C)(O)c2nc(-c3ccc(S(C)(=O)=O)cc3)cs2)cc1` (stereo not given) it is “inactive”; for `CC(C)(C)OC(=O)N1CCC(c2c(C(=O)N3CCN(Cc4ccccc4)CC3)cnn2-c2ccc(Cl)cc2)CC1` it is “inactive”.
The entry for `C=CCn1c(=O)c(C(=O)Nc2ncccc2C)c(O)c2ccccc21` is “inactive”.
Take `O=C1c2ccccc2C(=O)C1c1ccnc2ccccc12`: the Potency is 14.1 µM (active).
The entry for `CSc1ccc(NC(=O)N2CC=C(n3c(=O)[nH]c4ccccc43)CC2)cc1` is “inactive”; for `CCc1nc(SCc2cccnc2)c2c(=O)n(C)c(=O)n(C)c2n1` it is “inactive”; for `Cc1occc1C(=O)NC1CCCN(Cc2ccc(Cl)cc2)C1` (stereo not given) it is “inactive”.
In the case of `c1ccc(C2=Nn3c(nnc3-c3ccccn3)SC2)cc1`, the Potency entry was “inactive”.
In the case of `c1ccc(-c2cn3c(n2)-c2ccccc2C3)cc1` it was 7.94 µM (active); in that of `Cc1ccccc1C(=O)N/N=C1/SCC(=O)N1Cc1ccc2c(c1)OCO2`, “inactive”; in that of `FC(F)(F)c1cc(-c2cccs2)nc(-n2cc(Br)cn2)n1`, “inactive”.
Turning to `C=C[C@H](Cc1ccccc1)N(Cc1ccccc1)S(=O)(=O)N(Cc1ccccc1)[C@H](C=C)Cc1ccccc1`, the Potency result is “inactive”.
The entry for `O=C(NCCc1nc(-c2ccc(F)cc2)no1)c1ccc(F)cc1` is “inactive”; for `COc1ccc2oc(=O)c(C(=O)NCCc3c(C)[nH]c4ccc(C)cc34)cc2c1` it is “inactive”; for `COc1ccc(CC(=O)Nc2cccc(-c3csc(C)n3)c2)cc1` it is 20 µM (active).
In the case of `COCCn1c(C)cc(C(=O)COC(=O)c2ccc[nH]c2=O)c1C` it was “inactive”.
In the case of `O=C(/C=C/c1cc([N+](=O)[O-])ccc1OC(F)F)Nc1cccc([N+](=O)[O-])c1` it was “inactive”; in that of `O=C(Oc1cccc(/C=N/Nc2nc(N3CCOCC3)nc(N3CCOCC3)n2)c1)c1ccco1`, “inactive”.
As for `CC1(C)Cc2ccccc2-c2nnc(SCC(=O)N3CCN(c4ccccc4)CC3)n21`, the Potency is 7.94 µM (active).
Regarding `Clc1ccc(-c2cn3cc(Br)ccc3n2)cc1Cl`, the Potency was 14.1 µM (active).
In the case of `COc1ccc(NC(=O)c2cc3ccccc3o/c2=N\NS(=O)(=O)c2ccc(C)cc2)cc1` it was “inactive”; in that of `CCOC(=O)c1sc(=S)n(C)c1NC(=O)c1ccccc1`, “inactive”.
The entry for `COc1cccc(CNC(=O)Cn2cc3c(n2)-c2c(oc(C(=O)N4CCOCC4)c2C)CC3)c1` is “inactive”; for `CCOc1cc(/C=C2\C(=O)N(c3ccc(C(N)=O)cc3)N=C2C)ccc1OC(=O)c1cccs1` it is “inactive”; for `CCCCN1C[C@H](CSC)[C@@H](CC(=O)NC)C1=O` it is “inactive”.
In the case of `COc1cc(/C=N/NC(N)=S)cc(Br)c1OCc1ccccc1F`, the Potency entry is “inactive”.
Turning to `CN(C)c1ccc(N=Nc2ccc3ncccc3c2)cc1`, the Potency was 20 µM (active).
Consider `O=C(Nc1cccc(-c2ccc(N3CCCCC3)nn2)c1)C(F)(F)F`, for which the Potency was 14.1 µM (active).
The entry for `Cc1ccc(Nc2nc(N)nc(CN3CCN(c4ccccc4F)CC3)n2)cc1` is “inactive”; for `CCOc1ccc(C(=O)N(Cc2cc(OC)c(OC)c(OC)c2)c2ccccn2)cc1` it is “inactive”; for `CCOC(=O)[C@H]1[C@H]2COc3ccccc3[C@@H]2N2C(=O)c3ccc(Cl)cc3NC(=O)[C@@]12C` it is “inactive”.
In the case of `OCCCCCNc1ncnc2ccccc12` it was “inactive”; in that of `CC(=O)c1sc(NC(=O)C2CC(=O)N(Cc3ccccc3)C2)nc1-c1ccccc1` (stereo not given), “inactive”; in that of `Nc1nonc1C(=O)NCCNCc1ccc(Cl)c(Cl)c1`, “inactive”.
Take `O=C(/C=C/Nc1ccccc1)c1ccccc1`: the Potency is 7.94 µM (active).
The entry for `N#CC(=C=[N-])c1nc2ccccc2nc1-[n+]1ccccc1` is “inactive”; for `CO/N=C\c1cc(C(=O)c2ccc(Cl)cc2Cl)cn1C` it is “inactive”.
As for `COc1ccccc1S(=O)(=O)Cc1ccc(C(=O)NCc2ccc3c(c2)OCO3)o1`, the Potency result is “inactive”.
The entry for `O=C(NNC(=O)c1ccc2c(=O)n3c(nc2c1)CCC3)c1cccc(Cl)c1` is “inactive”; for `COc1cc(NS(=O)(=O)c2cc(Br)cc3c2N(C(=O)C2CC2)CC3)cc(OC)c1` it is 12.6 µM (active).
In the case of `CC(=O)c1ccc(NC(=O)c2ccc(-c3nc(CSc4ccccc4)c(C)o3)cc2)cc1` it was “inactive”.
For the compound `O=C1Nc2ccc([N+](=O)[O-])cc2OC1CCN1CCN(c2ccccc2)CC1` (stereo not given), the Potency entry was “inactive”.
Turning to `CCOc1ccc(NC(=O)N(Cc2ccc(CC)cc2)Cc2cn[nH]c2-c2ccc(OC)cc2)cc1`, the Potency result is “inactive”.
In the case of `CN(C)S(=O)(=O)N1CCC(Oc2cccc(C(=O)NCCC3=CCCCC3)c2)CC1` it was “inactive”.
In the case of `Clc1ccc(OCc2nc(-c3ccccn3)no2)c(Br)c1` it was 20 µM (active); in that of `COc1ccc2[nH]cc(CCNc3ncncc3-c3ccoc3)c2c1`, 22.4 µM (active).
As to `CC12C(=O)N(c3cccc(OC(=O)c4ccco4)c3)C(=O)C1C1c3ccccc3C2c2ccccc21` (stereo not given), the Potency result is “inactive”.
The entry for `CCOc1ccc(S(=O)(=O)N2CCN(C(=O)c3cc(C4CC4)nn3-c3ccccc3)CC2)cc1` is “inactive”; for `O=S(=O)(N/N=C\c1ccc2c(c1)OCO2)c1ccc(Cl)cc1` it is “inactive”.
In the case of `Cc1ccc(N(Cc2cc(=O)[nH]c3ccccc23)C(=O)CCl)cc1` it was 20 µM (active); in that of `CC(=O)c1cccc(NC(=O)CNC(=O)c2cc3ccccc3o2)c1`, “inactive”.
Regarding `Cc1oc(-c2cccs2)nc1CSCC(=O)N1CCC2(CC1)OCCO2`, the Potency entry was “inactive”.
On to `COc1ccc(C(C)=O)cc1COC(=O)CNC(=O)c1ccccc1F`, for which the Potency result is “inactive”.
In the case of `O=C(c1ccco1)N1N=C(c2cccs2)CC1c1ccccc1O` (stereo not given) it was “inactive”; in that of `COc1ccc(CCNC(=O)CSc2nnc(-c3ccccc3)c3ccccc23)cc1OC`, “inactive”.
In the case of `CC1CC(=O)N(c2ccc(NCCc3ccc(O)cc3)c([N+](=O)[O-])c2)C1=O` (stereo not given) it was 25.1 µM (active); in that of `Cc1nc2c(-c3ccc(F)cc3)c(C)nn2c(C)c1CCC(=O)Nc1ccccc1`, “inactive”; in that of `CCN(CC)c1ccc2cc(C(=O)NNC(=O)c3ccc(S(=O)(=O)N4CCCCC4)cc3)c(=O)oc2c1`, “inactive”.
In the case of `COc1ccc(NC(=O)c2sc3nc(-c4cc5cccc(OC)c5oc4=O)[nH]c(=O)c3c2C)cc1` it was “inactive”; in that of `C[C@H]1CN([C@@H](C)CO)C(=O)c2cc(NC(=O)C3CCCCC3)ccc2O[C@H]1CN(C)Cc1ccc(-c2ccccc2)cc1`, “inactive”.
Take `NC(=O)COc1ccccc1/C=C1/SC(=O)N(CC(=O)N2CCc3ccccc3C2)C1=O`: the Potency entry was “inactive”.
In the case of `Cc1cccc(C(=O)O)c1NC(=O)c1ccc(F)cc1` it was “inactive”.
For the compound `O=C1/C(=C\c2ccccc2)C[C@@]2(O)[C@H]3Cc4ccc(O)c5c4[C@@]2(CCN3CC2CC2)[C@H]1O5`, the Potency was 10 µM (active).
For the compound `CCCNNC(=O)C(O)(c1ccccc1)c1ccccc1`, the Potency entry was “inactive”.
The figure for `O=C(Nc1nc2ccccc2s1)c1ccc2c(c1)OCO2` is 14.1 µM (active).
The entry for `Cc1ccc(CSc2nc3ccccc3cc2C=O)cc1` is “inactive”; for `Cc1nn2c3c(cnc2c1-c1ccc(F)cc1)C(=O)CC(c1ccccc1)C3` (stereo not given) it is “inactive”.
As for `CCCCCn1nc(C(=O)OCC(=O)c2c(N)n(C)c(=O)n(C)c2=O)c2ccccc2c1=O`, the Potency result was “inactive”.
As to `CCOc1ccc(N2C(=O)S/C(=C\c3cc(OC)c(OC)c(OC)c3)C2=O)cc1`, the Potency was 10 µM (active).
Regarding `Cc1ccc(S(=O)(=O)C2(S(=O)(=O)c3ccc(C)cc3)CC2)cc1`, the Potency entry is “inactive”.
Take `CN(c1ccc(OCC(=O)Nc2ccc(S(N)(=O)=O)cc2)cc1)S(=O)(=O)c1ccc(F)cc1`: the Potency entry is “inactive”.
On to `Brc1ccccc1CN1CCN(Cc2c[nH]c3ccccc23)CC1`, for which the Potency entry is “inactive”.
In the case of `O=C(CSc1nnc(NC(=O)c2ccc3c(c2)OCO3)s1)NCc1ccco1` it was 17.8 µM (active); in that of `COc1cc(/C=C2/CCc3ccccc3C2=O)cc(OC)c1OC`, “inactive”; in that of `Cc1onc(-c2ccc3c(c2)OCO3)c1-c1ccc2[nH]ccc2c1`, “inactive”.
For the compound `CC(C)CN1CCN(C(=O)COC(=O)c2ccc(S(C)(=O)=O)c([N+](=O)[O-])c2)CC1`, the Potency entry was “inactive”.
As for `CC(C)CC(=O)Nc1nnc(SCC(=O)Nc2ccc(F)cc2)s1`, the Potency result is “inactive”.
For the compound `COc1ccc(C(=O)NCC(=O)N2CC=C(c3ccccc3)CC2)cc1OC`, the Potency entry was “inactive”.
In the case of `Nc1ccc(-c2ccc(N)cc2C(F)(F)F)c(C(F)(F)F)c1` it was “inactive”; in that of `Cc1ccc(S(=O)(=O)N(C)CCCC(=O)N2CCN(c3ccccn3)CC2)cc1`, 22.4 µM (active); in that of `CC(=O)Nc1ccc(S(=O)(=O)Nc2nc3ccc(C)cc3s2)cc1`, “inactive”.
In the case of `CCc1cccc(C)c1NC(=O)c1cc2ccccc2o1`, the Potency result is “inactive”.
In the case of `O=C(Nc1cccc(Cl)c1N1CCOCC1)c1cc([N+](=O)[O-])ccc1N1CCOCC1` it was “inactive”.
